Screening results deposited in PubChem by National Center for Advancing Translational Sciences (NCATS).
Compounds with a hit are over-represented: about 6.5% of the library has one in this group of screens.
HCMV antiviral – human cytomegalovirus inhibition; HFF cells, HCMV-luciferase reporter, 72 h; hits give low values; activity change, negative = inhibition, % at 57.5 µM; 410,000 compounds, 4.5% hits; in the data active means activity change below about -60%; inconclusive means no clear call, values can overlap the other calls; inactive means above about -39%
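Compounds were evaluated in HFFs infected with an HCMV luciferase reporter virus (MOI 1 PFU/cell). Luciferase in lysates collected 72 h post infection served as the replication measure.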
FMDV antiviral – blocks foot and mouth disease virus. 410,000 compounds, 1.2% hits. FMDV antiviral cell-based qHTS. Potency, µM (highest dose often 57.9 µM), for the others: at the top dose activity change, negative = inhibition, usual class: inhibitors; calls by dose curve; tested in HEK293T cells; further: read-out not given here; potency means the concentration at half of the fitted maximal effect; nearly all actives have a fitted effect of over 45% in size
Marburg entry inh – inhibitors of Marburg virus binding or cell entry | 300,000 compounds, 1.8% hits | Potency, µM (series often up to 37.8 µM), for inactives: top-dose activity change, negative = inhibition, hits mostly inhibitors | Marburg virus pseudotyped entry inhibition, cell reporter; calls by dose curve; tested in HEK293 cells; further: potency means the concentration at half of the fitted maximal effect
Lassa entry inh – blocks Lassa virus binding to or entry into cells. Lassa virus pseudotype entry inhibition, cell reporter. Potency, µM (highest dose often 37.9 µM), for inactives: at the top dose activity change, negative = inhibition, usual class: inhibitors. 300,000 compounds, 1.2% hits. AID 540256; calls by dose curve; tested in HEK293 cells; further: potency means the concentration at half of the fitted maximal effect; nearly all actives have a fitted effect of over 50% in size
Vaccinia Venus – inhibitors of vaccinia virus (Venus reporter) | AID 720580 | Potency, µM (top dose mostly 36.5 µM), for inactives: at the top dose activity change, negative = inhibition, usual class: inhibitors | 330,000 compounds, 0.46% hits | Vaccinia virus Venus reporter expression, fluorescence; calls by dose curve; tested in A549 cells; further: potency means the concentration at half of the fitted maximal effect; nearly all actives have a fitted effect of over 30% in size
VACV mCherry inh – inhibitors of vaccinia virus infection (mCherry reporter signal); 310,000 compounds, 0.63% hits; Potency, µM (top dose mostly 36.5 µM), for the others: top-dose activity change, negative = inhibition, usual class: inhibitors; Vaccinia virus mCherry reporter infection, fluorescence; calls by dose curve; tested in A549 cells; further: potency means the concentration at half of the fitted maximal effect; nearly all actives have a fitted effect of over 35% in size
* marks the source's active call; other numbers are inactive results; i = inactive; ? = inconclusive; · = not tested or not shown; ! = not active in a repeat; [ ] = dose if it differs, or a comment. On the % scale 0 is the no-effect control and ±100 the full control effect.

SMILES	HCMV antiviral	FMDV antiviral	Marburg entry inh	Lassa entry inh	Vaccinia Venus	VACV mCherry inh
CCCn1c(CN2CCN(C(=O)OCC)CC2)nc2cc([N+](=O)[O-])ccc21	-76*	?	?	?	-10%	-22%
CCCCNS(=O)(=O)c1ccc(NC(=O)C(Sc2ccccc2)c2ccccc2)cc1 (centres undefined)	-69*	0%	?	9.2µM*	10µM*	?
COc1ccc(C(=O)Nc2ccc3nc4c(c(Nc5ccc(OC)c(OC)c5)c3c2)CCCC4)c(OC)c1	-92*	-17%	?	-11%[46.1 µM]	-10%	-14%
O=C(CCN1C(=O)/C(=C/c2ccccc2Cl)SC1=S)NNC(=O)c1cccnc1	26	-9%	?	2%	-21%	-2%
Nc1ncnc2c1ncn2[C@@H]1O[C@H](COP(=O)(O)OP(=O)(O)CP(=O)(O)O)[C@@H](O)[C@H]1O	·	22%	·	·	-4%	-10%
Cc1ccc(NS(=O)(=O)c2ccc(-c3cnc(C4CC4)o3)cc2)cc1	-29	14%	·	·	·	·
Cc1ccccc1NC(=O)c1ccc2c(c1)OCCO2	25	0%	28%	29%	-16%	·
O=C1/C(=C/c2ccc(N3CCOCC3)o2)SC(=Nc2ccccc2)N1CCc1c[nH]c2ccccc12	·	-16%	?	7.1µM*	20%	?
CCn1c(CCNC(=O)c2ccc(OC)cc2)nnc1SCc1ccc(Cl)c(Cl)c1	-60*	?	?	?	?	?
CC(=O)N(Cc1cccnc1)c1nc2ccc(F)cc2s1	-77*	-8%	·	16%[46.1 µM]	-11%	-2%
CN(C)c1ccc(C(=C2C=CC(=[N+](C)C)C=C2)c2ccc(N(C)C)cc2)cc1	·	18µM*	·	·	10µM*	235%
Cc1ccc2[nH]c(=O)c(CN(Cc3ccc4c(c3)OCO4)Cc3nnnn3C3CCCC3)cc2c1	-36	-19%	?	3.5µM*	-8%	-15%
Fc1ccc(-c2ncn(C3CCNCC3)c2-c2ccnc(Oc3ccc(F)c(F)c3)n2)cc1	·	·	·	22µM*	·	·
CCCC(=O)NNc1c2ccccc2nc2ccccc12	-9	-15%	23%	0%	1%	-8%
O=C1NC(=O)c2c1c(-c1ccccc1)cc1[nH]c3ccc(O)cc3c21	·	-35%	·	·	·	·
CC(C)Nc1nc(Cl)nc(N(C#N)CN2C(=O)c3ccccc3C2=O)n1	?	?	2.5µM*	?	?	?
CC(C)c1nc(SCC(=O)N2CC(=O)Nc3ccccc32)c2ccccc2n1	-87*	16µM*	?	?	?	?
CCOC(=O)C1(C)C=C(Nc2cccc(C)c2)C(=O)N1c1ccccc1 (centres undefined)	51	-18%	9%[46.1 µM]	-5%[46.1 µM]	6%	-12%
CCOC(=O)c1c(C)oc2nc(C)nc(NCc3ccc(F)cc3)c12	-11	-20%	·	15%[46.1 µM]	-12%	-9%
COc1ccc(Cl)cc1NC(=O)CCS(=O)(=O)c1nc(-c2cccs2)cc(C(F)(F)F)n1	-94*	32µM*	18%[46.1 µM]	?	-19%	-22%
CCOC(=O)CNC(=O)Cn1cnc2c(nnn2-c2ccc(F)cc2)c1=O	-27	-10%	?	1%	·	·
Cc1ccc(C(=O)N/N=C\C=C\c2ccc(Br)cc2)cn1	-13	10%	·	·	·	·
Cc1cccc(-n2c(C)cc(C(=O)C(=O)Nc3ccccc3F)c2C)c1C	-67*	0%	5%[46.1 µM]	12%[46.1 µM]	-6%	-8%
CCN(CC)S(=O)(=O)c1ccc(C(=O)NCc2cccs2)cc1	-23	1%	10%	2.9µM*	·	·
CCc1ccc(NC(=O)c2sc3nc(C)nc(N4CCN(c5ccccn5)CC4)c3c2C)cc1	?	2.2µM*	10µM*	12%[46.1 µM]	0%	-3%
SMILES	HCMV antiviral	FMDV antiviral	Marburg entry inh	Lassa entry inh	Vaccinia Venus	VACV mCherry inh
CCN(c1cc(C)cc(C)c1)S(=O)(=O)c1nnc(NC(=O)C(C)C)s1	-77*	13%	?	-20%	-21%	-5%
CN1C(=O)c2ccccc2Sc2ccc(NC(=O)N3CCN(c4ccccc4)CC3)cc21	-76*	?	?	-22%[46.1 µM]	?	?
CCc1ccc(C(=O)Nc2ccc(OC)c(S(=O)(=O)N3CCOCC3)c2)cc1	-89*	?	2%[46.1 µM]	-23%	-20%	-25%
COc1ccc2[nH]c3c(NCCC4=CCCCC4)ncnc3c2c1	-89*	-61%	10µM*	?	?	?
COC(=O)c1ccc(OCCOc2ccccc2)cc1	24	19%	?	-22%	-28%	·
c1cncc(C(c2nnnn2C2CCCCC2)N2CCCCC2)c1 (centres undefined)	-5	25%	-9%[46.1 µM]	0%[46.1 µM]	-10%	-14%
CC(C)(C)c1ccc(OCC(=O)N(Cc2ccco2)Cc2ccccc2F)cc1	14	0%	?	-14%[46.1 µM]	-2%	-5%
COc1ccc(N/N=C(/N=Nc2nc(C)cc(=O)[nH]2)c2ccccc2)cc1	-89*	-8%	4.5µM*	5µM*	-18%	-10%[1.46 µM]
CC(C)(C)c1ccc(NC(=O)c2ccc3c(c2)S(=O)(=O)c2ccccc2C3=O)cc1	21	-20%	·	·	-17%	i
Cc1ccc(S(=O)(=O)NCCOCCNS(=O)(=O)c2ccc(C)cc2)cc1	-12	6%	1%	1%	·	·
C[C@@H]1CN([C@H](C)CO)C(=O)c2c(c3ccccc3n2C)-c2ccccc2CO[C@@H]1CN(C)S(=O)(=O)c1cccs1	-81*	-24%	·	·	-24%	?
COc1ccccc1CNC(=O)C/C(C)=N/NC(=O)Cc1ccc(OC)c(OC)c1	-66*	-23%	17%	-6%	-8%	i
COc1ccc(S[C@]2(c3nc(C)no3)CC(=O)N[C@@H]2c2ccc(OC)cc2)cc1	-2	·	·	·	·	·
CCOCC(=O)Nc1nc2ccc(C)cc2s1	67	-40%	-18%	11µM*	-20%	·
CCOC(=O)[C@H](CCc1ccccc1)N[C@@H](C)C(=O)N1Cc2cc(OC)c(OC)cc2C[C@H]1C(=O)O	·	-16%	·	·	·	·
CCOc1ccc2nc(N(CCN(CC)CC)C(=O)/C=C/c3cccs3)sc2c1	?	-7%	?	-24%[46.1 µM]	-25%	?
COc1ccccc1Nc1c2c(nc3ccc(NC(=O)c4ccccc4F)cc13)CCCC2	-100*	?	3.2µM*	?	?	?
CC(C)c1nnc(NC(=O)CCS(=O)(=O)Cc2ccccc2)s1	8	-11%	4%[46.1 µM]	0%[46.1 µM]	-11%	-20%
CN(CC(=O)Nc1ccc(Cl)c(C(F)(F)F)c1)C(=O)c1ccc(S(=O)(=O)N2CCOCC2)cc1	0	-21%	·	·	·	·
COc1ccc(N2CCc3c(C)nc4c(OC)cc(OC)cc4c32)c(OC)c1	-20	0%	12µM*	?	·	·
COc1ccc(CN(C)c2ccc(S(=O)(=O)N3CCN(C)CC3)cc2[N+](=O)[O-])cc1OC	-86*	?	?	?	-16%	-5%
O=C1c2cccc3cccc(c23)C(=O)N1CCN1CCN(C(=S)Nc2ccc(Cl)cc2)CC1	4	14%	9%	1%	-4%	-15%
